PNC inhibitor = perinucleolar compartment assembly inhibition | AID 2417 | activity change (PNC), negative = inhibition, % at 10 µM | PC3M PTB-GFP, PNC prevalence imaging, 16 h; active compounds read low | actives 3.1% (n = 140,000);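 active means readout at or below -70, meaning at least 70% loss of cells showing the perinucleolar compartment, a nuclear body marking cancer cells; inconclusive means readout between -30 and a set limit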
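Read-out is percentage of cells bearing a perinucleolar compartment, from automated 20x imaging of fixed, Hoechst-stained PC3M PTB-GFP cells. Cells were seeded 4 h, then exposed 16 h to compound (23 nl of library stock) in duplicate plates.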
HPGD inh = inhibitors of human 15-hydroxyprostaglandin dehydrogenase (HPGD). P15428. purified HPGD, NADH fluorescence kinetic, PGE2 substrate. Potency, µM, most hits filed as inhibitors. actives 4.3% (n = 150,000). AID 894; active means well fitted inhibition curve with a large enough effect, not every such curve was filed as active; inconclusive means small, poorly fitted or top-dose-only effect, or another doubt; inactive means no such curve, though single readings can be large or run the other way
Target sequence (P15428 whole entry, looked up): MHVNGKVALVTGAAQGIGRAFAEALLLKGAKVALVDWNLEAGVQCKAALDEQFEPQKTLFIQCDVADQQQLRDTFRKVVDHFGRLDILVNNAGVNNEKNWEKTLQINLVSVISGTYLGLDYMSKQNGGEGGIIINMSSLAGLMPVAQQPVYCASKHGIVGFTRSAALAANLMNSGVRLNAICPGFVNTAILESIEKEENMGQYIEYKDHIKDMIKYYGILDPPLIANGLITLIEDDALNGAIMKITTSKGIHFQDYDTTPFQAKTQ
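NADH formation kinetics: reaction with 30 uM PGE2 and 1 mM NAD+ (final), 20 nM enzyme, Tris-HCl pH 8 with Tween 20, after 15 min compound preincubation at room temperature. Fluorescence change, last versus first of five reads.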
ALDH1A1 block = inhibitors of human aldehyde dehydrogenase 1A1 | P00352 | Potency, µM (doses to about 75.3 µM), hits mostly inhibitors | actives 7.3% (n = 220,000) | Purified ALDH1A1, NADH fluorescence, propionaldehyde substrate; active means well fitted inhibition curve with a large enough effect, not every such curve was filed as active; inconclusive means small, poorly fitted or top-dose-only effect, or another doubt; inactive means no such curve, though single readings can be large or run the other way
Target sequence (P00352 whole entry, looked up): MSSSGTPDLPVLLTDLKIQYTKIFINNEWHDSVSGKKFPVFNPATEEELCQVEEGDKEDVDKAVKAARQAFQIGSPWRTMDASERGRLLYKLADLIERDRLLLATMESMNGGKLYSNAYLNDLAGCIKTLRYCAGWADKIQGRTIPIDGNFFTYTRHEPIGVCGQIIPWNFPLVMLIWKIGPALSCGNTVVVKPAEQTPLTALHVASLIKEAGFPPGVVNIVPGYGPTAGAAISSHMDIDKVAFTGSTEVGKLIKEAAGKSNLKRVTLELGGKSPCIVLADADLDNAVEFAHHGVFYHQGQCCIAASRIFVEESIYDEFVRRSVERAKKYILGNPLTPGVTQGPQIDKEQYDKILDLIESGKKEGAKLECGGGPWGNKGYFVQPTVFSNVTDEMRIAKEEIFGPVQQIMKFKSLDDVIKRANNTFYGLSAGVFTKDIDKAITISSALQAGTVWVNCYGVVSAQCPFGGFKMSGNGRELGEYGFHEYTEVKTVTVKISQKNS
aGal spleen mod = inhibitors or activators of human alpha-galactosidase in spleen homogenate. P06280. human spleen homogenate, 4MU-alpha-Gal fluorescence, 40 min. Potency, µM (highest dose often 80 µM), hits mostly inhibitors. actives 0.008% (n = 240,000). AID 2107
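Spleen homogenate 1 ug + cpd (titration) + 4-MU-alpha-D-galactopyranoside 1 mM; 37C 40 min; 50 mM citrate/phosphate pH 5.0, 0.01% Tween-20; stop pH 10; fluorescence 365/440; AC50 via Hill.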
ALOX12 inhib = 12-hLO (ALOX12) enzyme inhibition; P18054; purified 12-hLO, xylenol orange hydroperoxide absorbance; Potency, µM (titrated, usually from 57.1 µM), hits mostly inhibitors; actives 0.12% (n = 150,000); further: nearly all actives have a fitted effect of over 55% in size
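150 nM 12hLO, 25 mM Hepes pH 7.0 + 0.01% Triton X-100; cpd preinc 15 min RT; 40 uM arachidonic acid, 30 min RT; Fe-XO 30 min; A573/A405 ratio as read-out.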
GLA inh pH 4.5 = inhibitors of human alpha-galactosidase A at pH 4.5; P06280; purified enzyme, 4-MU-alpha-Gal fluorescence, pH 4.5; 230,000 tested, under 10 active; activity change, negative = inhibition, % at 105 µM; AID 1467
Numbers stand for hits; [ ] = dose if it differs, or a comment. Compounds with a hit are over-represented: about 10% of the library has one in this group of screens. Unless noted, the call rests on the fitted dose curve; in most records, active means well fitted curve in the direction sought with a large enough effect; inconclusive means small, poorly fitted or top-dose-only effect, or another doubt; inactive means no such curve, though single readings can be large; an effect the other way counts as inactive or inconclusive.

What do the screens show for `O=C(/C=C/c1ccco1)NCc1ccc(F)cc1`?
ALDH1A1 block: 18µM; aGal spleen mod: inactive; GLA inh pH 4.5: inactive

Results for O=CN/N=C/c1c(O)ccc2ccccc12 ?
aGal spleen mod: inactive; GLA inh pH 4.5: inactive

What do the screens show for `Nc1cc(Cl)c([N+](=O)[O-])cc1O`?
HPGD inh: inactive; ALDH1A1 block: inconclusive; aGal spleen mod: inactive; ALOX12 inhib: inactive

Results for COc1cccc(-c2c(C#N)c(N)nc3c2c(=O)nc2sccn23)c1 ?
ALDH1A1 block: inactive; aGal spleen mod: inactive; GLA inh pH 4.5: inactive

What do the screens show for `Cc1nc(NCCNC(=O)c2ccco2)c2c(C)c(C)sc2n1`?
PNC inhibitor: inactive; HPGD inh: inactive; ALDH1A1 block: 14µM; aGal spleen mod: inactive; ALOX12 inhib: inactive; GLA inh pH 4.5: inactive

How did O=C(NC(=S)Nc1ccc2cn[nH]c2c1)c1ccccc1 do in these assays?
ALDH1A1 block: inconclusive; aGal spleen mod: inactive; GLA inh pH 4.5: inactive

Results for CCn1c(SCC(=O)N/N=C/C=C/c2ccccc2[N+](=O)[O-])nnc1-c1ccc(Cl)cc1 ?
PNC inhibitor: inconclusive; HPGD inh: inactive; ALDH1A1 block: 4.5µM; aGal spleen mod: inactive; ALOX12 inhib: inactive; GLA inh pH 4.5: inactive

What do the screens show for `Cc1ccc2[nH]c3c(NCCN4CCOCC4)ncnc3c2c1`?
PNC inhibitor: -84; HPGD inh: inactive; ALDH1A1 block: inactive; aGal spleen mod: inactive; ALOX12 inhib: inactive; GLA inh pH 4.5: inactive

Results for O=C(CCc1nnc(CCCCc2ccccc2)o1)NCCN1CCOC1=O ?
ALDH1A1 block: 0.11µM; aGal spleen mod: inactive; GLA inh pH 4.5: inactive

How did CC1CCc2cc(F)ccc2N1C(=O)CCl (centres undefined) do in these assays?
ALDH1A1 block: 0.14µM; aGal spleen mod: inactive; GLA inh pH 4.5: inactive

What do the screens show for `O=c1c(C(c2ccccc2)c2c(O)sc3ccccc3c2=O)c(O)sc2ccccc12`?
PNC inhibitor: inconclusive; HPGD inh: inactive; ALDH1A1 block: inactive; aGal spleen mod: inactive; ALOX12 inhib: inactive; GLA inh pH 4.5: inactive

What do the screens show for `COc1ccc(C2Sc3ccccc3N(CCN(C)C)C(=O)[C@@H]2OC(C)=O)cc1` (some centres undefined)?
ALDH1A1 block: inconclusive; aGal spleen mod: inactive

What do the screens show for `CC/C(=N/Nc1cccc(C)c1)c1cnnc(SC)n1`?
PNC inhibitor: inactive; HPGD inh: inactive; ALDH1A1 block: 9.5µM; aGal spleen mod: inactive; ALOX12 inhib: inactive; GLA inh pH 4.5: inactive

How did Cc1nc(NC(=O)c2ccccc2[N+](=O)[O-])sc1C(=O)N(C)C do in these assays?
PNC inhibitor: inactive; HPGD inh: 22µM; ALDH1A1 block: inactive; aGal spleen mod: inactive; ALOX12 inhib: inactive; GLA inh pH 4.5: inactive

What do the screens show for `Clc1ccccc1-c1nnc2sc(C3COc4ccccc4O3)nn12` (centres undefined)?
PNC inhibitor: inconclusive; HPGD inh: 20µM; ALDH1A1 block: 7.1µM; aGal spleen mod: inactive; ALOX12 inhib: inactive; GLA inh pH 4.5: inactive

Results for Nc1ccc(S(=O)(=O)NCc2nccs2)cc1 ?
HPGD inh: inactive; ALDH1A1 block: inactive[13.5 µM]; ALOX12 inhib: inactive[11.4 µM]

How did COc1cccc2cc(C(=O)NCC3CCCO3)c(=O)oc12 (centres undefined) do in these assays?
PNC inhibitor: inconclusive; HPGD inh: inactive; ALDH1A1 block: inconclusive; aGal spleen mod: inactive; ALOX12 inhib: inactive; GLA inh pH 4.5: inactive

How did Cc1ccc(C[C@@H](NS(=O)(=O)c2ccc(C(=O)O)cc2)C(=O)O)cc1 do in these assays?
aGal spleen mod: inactive

What do the screens show for `CCCN1CCC(=NNC(=O)CSc2cc(C)c(Br)cc2C)CC1`?
PNC inhibitor: inactive; HPGD inh: 14.1µM; ALDH1A1 block: inconclusive; aGal spleen mod: inactive; ALOX12 inhib: inactive; GLA inh pH 4.5: inactive

How did O=C(NCCc1nc2ccccc2[nH]1)/C(=C/c1ccco1)NC(=O)c1ccc(Br)o1 do in these assays?
PNC inhibitor: inactive; HPGD inh: inactive; ALDH1A1 block: inactive; aGal spleen mod: inactive; ALOX12 inhib: inactive; GLA inh pH 4.5: inactive

What do the screens show for `O=C(O)[C@H]1CN(CCCP(=O)(O)O)CCN1`?
HPGD inh: inactive; ALDH1A1 block: inactive; aGal spleen mod: inactive; ALOX12 inhib: inactive; GLA inh pH 4.5: inactive

How did Cc1ccc(CNC(=O)CCc2ccc(S(=O)(=O)NC3CCCCC3)cc2)cc1 do in these assays?
PNC inhibitor: inactive; HPGD inh: inactive; ALDH1A1 block: inconclusive; aGal spleen mod: inactive; ALOX12 inhib: inactive; GLA inh pH 4.5: inactive

What do the screens show for `NC(=O)c1ccc2nc(-c3ccc(Oc4ccc(Cl)cc4)cc3)[nH]c2c1`?
aGal spleen mod: inactive

Results for CCOC(=O)c1ccc(CNC(=O)c2cc(C(C)(C)C)oc2C)o1 ?
PNC inhibitor: inactive; HPGD inh: inactive; ALDH1A1 block: 25µM; aGal spleen mod: inactive; ALOX12 inhib: inactive; GLA inh pH 4.5: inactive

How did O=C(O)COC(=O)Cc1ccccc1Nc1c(Cl)cccc1Cl do in these assays?
HPGD inh: inactive; ALDH1A1 block: inactive; aGal spleen mod: inactive; ALOX12 inhib: inactive; GLA inh pH 4.5: inactive

What do the screens show for `C=CCn1c(SCc2c(C)noc2C)nc2ccccc2c1=O`?
PNC inhibitor: inconclusive; HPGD inh: inactive; ALDH1A1 block: inactive; aGal spleen mod: inactive; ALOX12 inhib: inactive; GLA inh pH 4.5: inactive

What do the screens show for `Cn1cnnc1SCC(=O)c1ccc2c(c1)OCCO2`?
PNC inhibitor: inactive; HPGD inh: inactive; ALDH1A1 block: 8.9µM; aGal spleen mod: inactive; ALOX12 inhib: inactive; GLA inh pH 4.5: inactive

Results for COc1cccc2cc(C(=O)C3=C(O)C(=O)N(Cc4ccco4)C3c3cccnc3)oc12 (centres undefined) ?
PNC inhibitor: inactive; HPGD inh: inactive; ALDH1A1 block: 5.62µM; aGal spleen mod: inactive; ALOX12 inhib: inactive; GLA inh pH 4.5: inactive

How did COc1ccc(-c2cc(C(=O)NN)[nH]n2)cc1 do in these assays?
PNC inhibitor: inactive; HPGD inh: inactive; ALDH1A1 block: 20µM; aGal spleen mod: inactive; ALOX12 inhib: inactive; GLA inh pH 4.5: inactive

What do the screens show for `CCCCNC(=S)N(C)/N=C/c1ccc(F)cc1`?
PNC inhibitor: inactive; HPGD inh: 28µM; ALDH1A1 block: inactive; aGal spleen mod: inactive; ALOX12 inhib: inactive; GLA inh pH 4.5: inactive

How did C=C1CC2COC(=O)C2(Cc2ccc3ccccc3c2)C1 (centres undefined) do in these assays?
aGal spleen mod: inactive

How did Cc1ccc(Cn2c(SCc3cccnc3)nc3c2c(=O)n(C)c(=O)n3C)cc1 do in these assays?
PNC inhibitor: inactive; HPGD inh: inactive; ALDH1A1 block: inactive; aGal spleen mod: inactive; ALOX12 inhib: inactive; GLA inh pH 4.5: inactive

Results for CN1CCN(CCCBr)CC1 ?
HPGD inh: inactive; ALDH1A1 block: inactive[13.5 µM]; ALOX12 inhib: inactive[11.4 µM]
